Screening results deposited in PubChem BioAssay by several laboratories.
Compounds with a hit are over-represented: about 3.9% of the library has one in this group of screens.
UBC9 SUMO inh: inhibitors of human SUMOylation (UBC9); P63279; HTRF SUMOylation assay, SAE1/SAE2 + UBC9, in vitro; inhibition, % at 35 µM; 290,000 compounds, 0.36% hits; AID 2006; in the data active = inhibition above about 50%, passing the limit was not always enough
Target sequence (P63279 whole entry, looked up): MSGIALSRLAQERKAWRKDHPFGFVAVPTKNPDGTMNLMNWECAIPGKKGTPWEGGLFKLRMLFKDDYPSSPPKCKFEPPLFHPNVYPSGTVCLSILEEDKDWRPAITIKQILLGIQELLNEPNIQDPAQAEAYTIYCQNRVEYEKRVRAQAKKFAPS
H9c2 protect: modulators protecting cardiomyocytes from myocardial damage; H9c2 cardiomyocytes, H2O2 injury protection, ATPLite, 2 h; 360,000 compounds, 0.63% hits; protection from H2O2 cell death, % at 20 µM; AID 588492;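 active = compounds giving at least 50% protection of heart cells from peroxide-induced death in the single-dose screen, raw or plate-pattern-corrected value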;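 note: 0% = DMSO wells with peroxide and 100% = DMSO wells without peroxide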
NTR1 ag: NTR1 (human) agonism. activation, % at 20 µM. NTR1-U2OS beta-arrestin-GFP spot imaging, agonist mode. 330,000 compounds, 0.17% hits. AID 493036;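 active = activation at or above 40% of the spot to cytoplasm intensity ratio, with at least 20 cells analyzed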;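 note: 0% = DMSO without peptide and 100% = 100 nM NTR1 peptide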
ALR inh: blocks human ALR sulfhydryl oxidase activity; inhibition, % (concentration not given with the values); P55789; 290,000 compounds, 3.8% hits; purified ALR, DTT oxidation, H2O2 HRP-luminol luminescence;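 active = mean replicate inhibition above about 79%, with every replicate also reaching it, limit read from the data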
Target sequence (P55789 whole entry, looked up): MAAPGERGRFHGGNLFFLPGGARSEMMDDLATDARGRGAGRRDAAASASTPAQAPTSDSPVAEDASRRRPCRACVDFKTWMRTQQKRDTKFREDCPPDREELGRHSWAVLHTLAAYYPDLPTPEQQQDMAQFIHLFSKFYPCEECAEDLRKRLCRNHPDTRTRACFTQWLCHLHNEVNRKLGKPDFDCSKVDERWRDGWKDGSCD
An asterisk follows results filed as active; ? = inconclusive; . = no result given.

SMILES | UBC9 SUMO inh | H9c2 protect | NTR1 ag | ALR inh
CC(C)n1c(NCc2cc(Cl)ccc2O)nc2ccccc21 | 9 | -19 | 7 | 68
COc1ccc(F)cc1-c1cc(NC=O)c2ncc(-c3cccc(C(F)(F)F)c3)n2c1 | . | -4 | . | .
NC(=O)c1oc2ccccc2c1NC(=O)c1ccccc1 | 3 | 12 | -2 | 4
COc1ccc(C/C(N)=N/OC(=O)c2ccc(Cl)cc2)cc1 | -24 | -19 | 3 | -1
CC(=O)Nc1cccc(-c2csc(N)n2)c1 | 10 | 0 | 1 | 98*
CCOC(=O)N1CCC(NC(=O)c2cc(-c3ccc(F)cc3)[nH]c2C)CC1 | -14 | -2 | -1 | 98*
NS(=O)(=O)c1ccc(N/N=C/c2ccc(C(=O)O)cc2)c([N+](=O)[O-])c1 | 10 | 8 | -1 | -5
O=S(=O)(NCc1ccccc1)c1cccc2nonc12 | 12 | 6 | 1 | 99*
O=S(=O)(Nc1c(S(=O)(=O)c2ccccc2)c2nc3ccccc3nc2n1C1CCCCC1)c1ccccc1 | 99* | -9 | . | -8
CCC(C(=O)O)n1cnc2scc(-c3ccc(C)c(C)c3)c2c1=O (stereo not given) | -16 | -2 | 1 | 93*
COCCn1nnnc1CN(CCc1ccccc1)Cc1cc2cc(OC)ccc2[nH]c1=O | . | 64* | 1 | -21
COC(=O)c1ccc(Cn2c(C)c(C(=O)NCc3cccs3)sc2=O)o1 | . | 52* | . | .
COc1ccc(-c2cc(-c3n[nH]c(=S)n3-c3cc(OC)ccc3OC)[nH]n2)cc1 | -18 | -2 | 0 | 83*
O=C(CSc1nccc(=O)[nH]1)Nc1ccc(S(=O)(=O)N2CCOCC2)cc1 | 31 | 12 | 0 | 99*
Cc1ncc(CO)c(/C=N/NC(=O)c2ccoc2C)c1O | . | 44 | 0 | .
CN1CCSc2ccc(C(=O)NCc3cccc(F)c3)cc21 | 37 | -9 | -3 | 92*
CCN(CCn1cccn1)C(=O)CCc1nnc(Cc2c[nH]c3ccccc23)o1 | -6 | 3 | 0 | 0
COc1ccccc1N=c1oc2c(OC)cccc2cc1C(=O)NCc1ccco1 | 4 | 6 | 10 | 86*
CC(NS(C)(=O)=O)C(c1cccs1)N1CCN(c2ccccc2)CC1 (stereo not given) | -43 | 4 | 1 | 99*
O=C(NNc1ccccc1)/C(=C\c1cccnc1)NC(=O)c1ccccc1 | 6 | 1 | 0 | 98*
Nc1nnc(SCC(=O)OCC(=O)Nc2ccc(Br)cc2F)s1 | 3 | -2 | 0 | -5
C/C(CC(=O)Nc1ccc(N(C)C)cc1)=N\NC(=O)c1ccc([N+](=O)[O-])cc1 | 3 | 48 | 1 | 95*
COc1ccc(C2C3=C(CCCC3=O)Nc3c(-c4ccccc4)c(C)nn32)cc1 (stereo not given) | 51* | 6 | 1 | 13
CCOc1ccc(C(=O)COC(=O)C2COc3ccccc3O2)cc1 (stereo not given) | . | 7 | 3 | -1
Cc1ccc(C(C2=C(O)CC(C)(C)CC2=O)C2C(=O)CC(C)(C)CC2=O)s1 (stereo not given) | 20 | 11 | 5 | 98*
SMILES | UBC9 SUMO inh | H9c2 protect | NTR1 ag | ALR inh
CCN(CC)C(=O)c1c[nH]c2ccc(S(=O)(=O)Nc3cc(C)cc(C)c3)cc2c1=O | 21 | 4 | 2 | 2
CS(=O)(=O)n1nc(OC(=O)c2cccs2)cc1N | -14 | 11 | 0 | 89*
Cc1cc(C(=O)N2CCCC(Nc3ccc(F)cc3)C2)c(C)o1 (stereo not given) | 17 | 6 | 1 | ?
CC1=Nc2ccccc2N=C(N)C1c1ccccc1 (stereo not given) | -22 | 43 | -1 | 96*
O=[N+]([O-])c1ccccc1S(=O)(=O)n1cnc2ccccc21 | 8 | 12 | 0 | 95*
Cc1ccc(-c2n[nH]c(=O)c3ccccc23)cc1S(=O)(=O)NCCN1CCOCC1 | 14 | 49* | 2 | -4
O=C1C(Nc2ccccc2)=C2CCCC=C2N1c1ccccc1 | 15 | -6 | 2 | 102*
CC(=O)Nc1c(C(=O)O)[nH]c2ccccc12 | 1 | 3 | 0 | 7
O=C1CCCC2=C1C(c1ccc(Br)cc1)c1c([nH]c(=S)[nH]c1=O)N2 (stereo not given) | 9 | 4 | -1 | 83*
COc1ccc(-n2c(SCC(=O)Nc3nccs3)nc3sc4c(c3c2=O)CCN(C)C4)cc1 | 7 | 14 | 0 | 99*
CCN(CC)C(=O)CSc1nc(O)cc(=O)n1-c1ccccc1OC | -5 | 4 | 0 | 99*
COc1ccc(C2Nc3ccccc3NC3=C2C(=O)CC(C)(C)C3)cc1O (stereo not given) | 18 | -3 | 1 | .
Cc1cccnc1NC(=O)C1CCN(S(=O)(=O)c2c(C)noc2/C=C/c2ccco2)CC1 | 36 | 7 | 2 | .
C[C@H](CO)N1C[C@H](C)[C@@H](CN(C)S(=O)(=O)c2ccccc2)Oc2ccc(NC(=O)Nc3ccccc3)cc2C1=O | . | 76* | 4 | .
CCCCN(CCCNC(=O)C1CCN(S(=O)(=O)N2CCOCC2)CC1)c1ccccc1 | 6 | -2 | 0 | 99*
O=C(CC(C(=O)O)C1CCCO1)Nc1cccc(C(F)(F)F)c1 (stereo not given) | 16 | 5 | 0 | -5
O=C(Nc1nc2ccc(S(=O)(=O)N3CCCCC3)cc2s1)c1ccncc1 | 16 | -7 | -2 | 98*
Cc1cc2c(Nc3cccc(O)c3)ncnc2s1 | 2 | 0 | 0 | 99*
Cc1cc(C)c(S(=O)(=O)/N=C2/C=C(Sc3ncn[nH]3)C(=O)c3ccccc32)cc1C | 90* | -19 | . | -68
COc1ccc(C(=O)c2c3ccccc3[n+]([O-])n2CCC(N)=O)cc1 | . | -1 | 0 | 21
COc1ccc(CCNC(=O)C(C)c2ccc([N+](=O)[O-])cc2)cc1 (stereo not given) | 17 | -3 | -2 | .
CC(C(=O)Nc1sccc1C(N)=O)N1C(=O)C2CC=CCC2C1=O (stereo not given) | 7 | -1 | 1 | 97*
Cc1nc(CSc2n[nH]c(=O)n2-c2ccccc2)cs1 | 17 | 1 | -1 | -8
CN1CCN(CCCN2c3ccccc3Sc3ccc(S(=O)(=O)N(C)C)cc32)CC1 | . | -20 | 13 | 96*
Cc1cc(NC(=O)c2ccc(Cl)cc2Cl)n(-c2ccccc2)n1 | . | -1 | -2 | 10
C/C(=N\NC(=O)CSCc1ccc([N+](=O)[O-])cc1)c1ccccc1O | 13 | 63* | -1 | -1
CC(NS(=O)(=O)c1ccccc1)C(N)=O (stereo not given) | 17 | 2 | -4 | -1
